Among the data in PubChem BioAssay (NCI) are growth values, retold here.

The structures appear in SMILES notation. This is part of a sample that, as a whole, favours compounds with a hit. Of some 83,000 tested, about 20% had one in any assay.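 Negative percent growth values reflect cell death: -40 means 40% of the cells present at the start died, and -100 means all died.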 Unmarked numbers belong to inactive results. The source made the active and inactive calls. Rule for the calls: active = growth percent below 10; inactive = the rest.

Holding throughout (test): NCI-60 one-dose screen, 48 h (100 = growth as untreated, 0 = no growth, -100 = all killed)
Common to all, as to settings: 10 µM unless noted

Assay [1] has as its system NCI-H23 lung.
Assay [2] relates to NCI-H226 lung.
Assay [3] relates to NCI-H322M lung.
Assay [4] has as its system HOP-62 NSCLC.
Assay [5] concerns NCI-H460 lung.
For assay [6], the system named is HOP-92 NSCLC.
Assay [7] relates to NCI-H522 lung.
Assay [8] relates to A549/ATCC NSCLC.
For assay [9], the system named is 786-0 renal.
In assay [10] the test system is COLO 205 colon.

Regarding `NC(=O)c1cccc([C@@H]2O[C@H](CO)[C@@H](O)[C@H]2O)c1`, the growth in assay [1] was 63.7%; in assay [2] it was 73.1%; in [3], 87%; in assay [4], 47.7%; in [5] it was 103%; in assay [6], 52.4%. Also, the growth was 42.2% in assay [7], 71.6% in [8], 12.9% in [9] and 40.5% in assay [10].
Consider `O=C(Cc1ccc(NC(=O)c2cccc(Cl)c2)cc1)NCc1ccccc1`, for which the growth in [1] is 73.2%; in assay [2] it was 87%; in assay [3], 73.9%; in assay [4] it was 46.6%; in assay [5], 28.8%; in assay [6] it was 72.2%. In addition, the growth was 55.1% in [7], 43.9% in assay [8], 53.6% in assay [9] and 39.3% in [10].
Turning to `CCCCNc1nnc2n(Cc3ccccc3)c(=O)c3c4c(sc3n12)CCCC4`, the growth was 45.5% in [1]; 50.8% in assay [2]; 69.2% in [3]; 44.5% in assay [4]; 22.7% in assay [5]; 53.2% in [6]. The growth in assay [7] was 33.2%; in [8], 37.8%; in assay [9], 47.6%; in [10], 61.1%.
For the compound `CCN1CCN(CC(=O)Nc2nc3ccc(NCc4ccc(F)cc4)cc3s2)CC1`, the growth was 90% in assay [1]; 90.9% in assay [2]; 94.3% in assay [3]; 91.8% in [4]; 98.8% in assay [5]; 61.3% in [6]. In addition, the growth in assay [7] is 104%; in assay [8], 99.8%; in [9], 93%; in assay [10] it was 78%.
`CNC(=O)c1cc(Oc2ccc3c(c2)sc2nc(-c4ccc(OC)cc4)cn23)ccn1`: the growth in [1] is 41.2%; in assay [2], 61.6%; in [3] it was 56.7%; in assay [4], 19.4%; in [5], 6.83% (active); in assay [6], 35%. In addition, the growth in [7] is 38.1%; in [8], 15.9%; in [9], 29.3%; in [10], 0.159% (active).
With `COc1cc2c(c(OC)c1OC)C(=O)CC(c1cccc(NC(=O)c3ccc(C#N)cc3)c1)O2` (stereo not given), the growth is 70.6% in assay [1]; 68.3% in [2]; 91.4% in assay [3]; 73.6% in [4]; 85.6% in assay [5]; 67.6% in assay [6]. Besides, the growth in [7] was 46.6%; in [8] it was 77.4%; in assay [9], 91.9%; in [10], 90.6%.
With `Cc1ccc(C)c(/C=C2\CN(C(=O)OC(C)(C)C)C/C(=C\c3cc(C)ccc3C)C2=O)c1`, the growth in assay [1] is 49.7%; in assay [2], 89%; in assay [3], 93.9%; in [4], 93.4%; in [5] it was 45.3%; in [6], 91.3%. In addition, the growth was 46.1% in assay [7], 80.5% in [8], 74.5% in assay [9] and 30.9% in assay [10].
As for `Cc1ccc2c(-c3nnc(N)s3)cc(=O)oc2c1C`, the growth in assay [1] is 95.5%; in assay [2] it was 97.5%; in assay [3], 98.5%; in assay [4], 101%; in assay [5], 102%; in assay [6] it was 106%. In addition, the growth was 102% in assay [7], 104% in assay [8], 92.4% in assay [9] and 119% in [10].
Turning to `O=C1/C(=C/c2ccc(F)cc2)CN(C(=O)C(Cl)Cl)C/C1=C\c1ccc(F)cc1`, the growth is -48.1% (active) in assay [1]; 0.691% (active) in assay [2]; -63% (active) in assay [3]; -19.1% (active) in assay [4]; -78% (active) in [5]; -48% (active) in assay [6]. Moreover, the growth in [7] was -58.1% (active); in [8], -31.8% (active); in assay [9] it was -56.2% (active); in [10] it was -70.2% (active).
Regarding `N#CC1=C(N)Oc2ccc3ccccc3c2C1c1ccc([N+](=O)[O-])cc1` (stereo not given), the growth in assay [1] is 78.2%; in assay [2], 87.4%; in assay [3] it was 89.3%; in [4] it was 81.8%; in [5], 93.3%; in assay [6], 121%. The growth is 73.5% in assay [7], 93.7% in [8], 88.1% in assay [9] and 102% in assay [10].
For the compound `Oc1ccc(/C=C/c2ccc(O)cc2)cc1`, the growth was 62.2% in [1]; 90.8% in [2]; 58.5% in assay [3]; 71.4% in assay [4]; 34.5% in assay [5]; 73.2% in assay [6]. For the same compound, the growth is -0.122% (active) in [7], 60.7% in [8], 24.3% in [9] and 134% in assay [10].
Turning to `CN1CCN(c2ccc(NC(=O)c3cncnc3Nc3ccc(OCc4cccc(F)c4)c(Cl)c3)cc2)CC1`, the growth is 78% in assay [1]; 94.9% in [2]; 81.1% in [3]; 33.1% in [4]; 5.33% (active) in assay [5]; 57.1% in assay [6]. Further, the growth in [7] was 103%; in assay [8], 57%; in [9], 56%; in [10], 6.12% (active).
Turning to `CN(Cc1cc(Br)cc(Br)c1O)Cc1cc(Br)cc(Br)c1O`, the growth in assay [1] was 36.9%; in assay [2] it was 52%; in [3], 26.4%; in assay [4], 30.9%; in [5], 19.1%; in [6] it was 32.3%. The growth in assay [7] is 3.36% (active); in [8], 36.8%; in assay [9], 39.9%; in assay [10], 84%.
Take `CS(=O)(=O)c1nnc(-c2ccccc2)s1`: the growth is 99.4% in [1]; 113% in assay [2]; 111% in assay [3]; 85.5% in [4]; 111% in assay [5]; 103% in assay [6]. The growth in assay [7] is 11.6%; in [8], 87.1%; in assay [9] it was 88.7%; in assay [10], 77.3%.
With `C=C1C(=O)O[C@H]2[C@H]1CC/C(COC(=O)/C=C\C(=O)NCc1ccc(Cn3c(=O)sn(CCCl)c3=O)cc1)=C\CC[C@@]1(C)O[C@@H]21`, the growth in assay [1] was 86.9%; in [2] it was 102%; in [3] it was 104%; in assay [4] it was 116%; in assay [5], 101%; in [6], 115%. The growth in [7] is -64.4% (active); in assay [8], 111%; in assay [9], 83.4%; in assay [10], 34.8%.
As for `Cc1ccc(/C=C/C(=O)c2ccc(-n3cc(CN4CCN(c5cc6c(cc5F)c(=O)c(C(=O)O)cn6C5CC5)CC4)nn3)cc2)cc1`, the growth in [1] is 81.5%; in assay [2], 84.6%; in [3], 94.3%; in assay [4] it was 81.3%; in [5] it was 89.7%; in [6], 76.2%. The growth in assay [7] is 88.6%; in [8], 93.5%; in assay [9] it was 64.9%; in [10] it was 101%.
For the compound `CSC1=Nc2c(c(C)c(-c3ccccc3)n2CCCC(=O)O)C2=NC(=O)C[C@H](C)N12`, the growth is 105% in [1]; 110% in assay [2]; 102% in assay [3]; 89.7% in assay [4]; 102% in [5]; 94.3% in assay [6]. Besides, the growth in assay [7] is 93%; in assay [8], 101%; in assay [9] it was 102%; in [10] it was 119%.
Take `COC1=C(C)C(=O)N2[C@@H]1[C@H](c1ccccc1)OC21C=CC(=O)C=C1`: the growth is 3.23% (active) in assay [1]; -25.9% (active) in assay [2]; 81.8% in assay [3]; 28.7% in assay [4]; 89.4% in assay [5]; -11.7% (active) in [6]. Besides, the growth was -69.3% (active) in [7], 82.3% in [8], -48.9% (active) in [9] and -34.6% (active) in assay [10].
On to `COc1cc(C(=O)n2nc(N3CCOCC3)c3cc(-n4cccc4)ccc32)cc(OC)c1OC`, for which the growth in [1] is 76.5%; in assay [2], 69.3%; in [3], 88.3%; in assay [4] it was 92.4%; in assay [5], 75.7%; in assay [6], 14.4%. For the same compound, the growth in assay [7] is 74.4%; in [8] it was 72.6%; in [9] it was 17.4%; in assay [10], 56.6%.
Turning to `O=C(CC(=O)Nc1cccc(C(=O)O)c1)Nc1cccc(C(=O)O)c1`, the growth in [1] was 107%; in assay [2], 112%; in assay [3], 105%; in assay [4], 88.3%; in assay [5] it was 100%; in assay [6], 99.7%. The growth in assay [7] was 78%; in [8], 85.8%; in assay [9], 98%; in assay [10], 100%.
For `CN1CCN(CCOc2ccc(-c3cnc4c(-c5ccc(F)cc5)cnn4c3)cc2)CC1`, the growth in [1] was 67%; in assay [2], 104%; in assay [3] it was 75%; in assay [4], 72.6%; in assay [5], -1.23% (active); in assay [6], 54.9%. Moreover, the growth in assay [7] was 64.1%; in [8], 27.3%; in assay [9], 60.3%; in assay [10] it was -51.7% (active).
Regarding `COc1ccc2c(c1)c(-c1nc(-c3c[nH]c4ncccc34)cs1)cn2CCO`, the growth in [1] was 62.5%; in assay [2], 36.5%; in [3], 47.6%; in [4], 53.7%; in assay [5], 46.3%; in assay [6], 48.6%. The growth is 36.8% in assay [7], 66.9% in assay [8], 59.5% in assay [9] and 56.9% in assay [10].
Take `Oc1c(CN2CCCC2)cc(CSCc2ccccc2)c2cccnc12`: the growth in assay [1] is 11.8%; in [2], -4.43% (active); in assay [3], -0.478% (active); in assay [4] it was 4.78% (active); in [5], 2.01% (active); in assay [6] it was 14.5%. Further, the growth in assay [7] is 12.9%; in assay [8], 9.29% (active); in assay [9], 6.65% (active); in assay [10] it was 51%.
Regarding `COc1ccc(Cn2cc3c(c2-c2ccccc2)CCc2cnoc2-3)cc1`, the growth in assay [1] was 27.2%; in assay [2], 43.6%; in assay [3], 70.2%; in assay [4], 30.1%; in [5], 2.53% (active); in assay [6] it was 52.2%. Moreover, the growth in [7] was 12.1%; in [8] it was 20.5%; in [9] it was 19.4%; in [10] it was -30.1% (active).
For the compound `O=C1Nc2c(C(=O)O)cccc2/C1=N/c1n[nH]c(=S)s1`, the growth in [1] is 87.8%; in assay [2], 86.2%; in assay [3], 95.6%; in assay [4], 79.7%; in assay [5], 93.4%; in assay [6], 96.1%. The growth in assay [7] was 81.1%; in assay [8] it was 85.5%; in [9], 91.3%; in assay [10] it was 118%.
Turning to `CN1CCN(CC(=O)Nc2ccc3ncnc(Nc4ccc(Oc5cccc(C(F)(F)F)c5)c(Cl)c4)c3c2)CC1`, the growth in assay [1] was 53.1%; in [2], 81.5%; in [3] it was 26.5%; in assay [4], 54.1%; in assay [5] it was -69.4% (active); in [6], 39.7%. The growth in [7] was 18%; in assay [8] it was 10.2%; in [9], -75.8% (active); in assay [10], -39.5% (active).
As to `C=C(C)[C@@H]1CC[C@]2(COC(C)=O)CC[C@]3(C)[C@H](CC[C@@H]4[C@@]5(C)CCCN(C(C)=O)C(C)(C)[C@@H]5CC[C@]43C)[C@@H]12`, the growth is 89.2% in assay [1]; 45.2% in [2]; 61.3% in assay [3]; 82.6% in assay [4]; 0.0182% (active) in [5]; 69.3% in assay [6]. The growth in assay [7] is 59.6%; in assay [8] it was 33.8%; in assay [9], 8.13% (active); in [10], -76.5% (active).
